Screens (PubChem BioAssay)
Only some compounds are listed: those with a hit (about 17% of all), similar ones and a draw of the others.
TGFb SMAD3 inh: qHTS for Inhibitors of TGF-b | HepG2 CAGA-GFP TGF-b/SMAD3 reporter, GFP fluorescence, 18 h; TGF-beta stimulated, 500 pg/mL final | Potency, µM (doses to about 46.1 µM), usual class: inhibitors | 1.2% of 410,000 active | AID 588855, 2011; also: nearly all actives have a fitted effect of over 65% in size
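Inhibition of TGF-beta-driven CAGA-GFP reporter expression in HEPG2 cells is measured by cellular GFP fluorescence after 18 h stimulation with 500 pg/mL recombinant TGF-beta in 1% FBS medium at 37 degrees C.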
HepG2 viability: qHTS for Inhibitors of TGF-b: Cytotox Counterscreen; HepG2 CAGA-GFP viability, ATP luminescence, 18 h; Potency, µM (highest dose often 46.1 µM), hits mostly cytotoxic; 0.76% of 410,000 active; AID 588856, 2011
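HepG2 CAGA-GFP cells (1000/well, DMEM with 1% FBS) received compound, then TGF-beta at 500 pg/mL final, and were incubated 18 hours at 37 degrees C. Viability was read by CellTiter-Glo luminescence. Media-only wells were set as complete cell-killing and DMSO as no toxicity.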
HT1080 IDH1KD tx: qHTS for induction of synthetic lethality in tumor cells producing 2HG: qHTS for the HT-1080-IDH1KD cell line; HT-1080 IDH1 knockdown viability, ATP luminescence, 48 h; Potency, µM (top dose mostly 46.1 µM), hits mostly cytotoxic; 2% of 360,000 active; AID 686971, 2013
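IDH1KD HT-1080 cells, 750/well, RPMI + 5% FBS; compound pinned after 2 h settling; 48 h, 37 °C; CellTiter-Glo luminescence; % activity normalised to DMSO and no-cell wells; curves fitted, classed by r2 and efficacy.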
TDP1 cell CPT: qHTS for Inhibitors of human tyrosyl-DNA phosphodiesterase 1 (TDP1): qHTS in cells in presence of CPT | chicken DT40 Tdp1-/-;hTDP1 cells + 20 nM CPT, ATP luminescence, 48 h | Potency, µM (highest dose often 46.2 µM), hits mostly inhibitors | 12% of 420,000 active | AID 686979, 2013; also: nearly all actives have a fitted effect of over 55% in size
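Chicken DT40 Tdp1-/- cells complemented with human TDP1, 400 cells/well, exposed to compounds plus 20 nM camptothecin for at least 48 h at 37 C; viability read as ATP content by CellTiter-Glo luminescence.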
DT40 TDP1 no CPT: qHTS for Inhibitors of human tyrosyl-DNA phosphodiesterase 1 (TDP1): qHTS in cells in absence of CPT | DT40 Tdp1-/- hTDP1 cells, no CPT, ATP luminescence, 48 h | Potency, µM (series often up to 46.2 µM), most hits filed as inhibitors | 15% of 420,000 active | AID 686978, 2013; also: nearly all actives have a fitted effect of over 55% in size
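Readout: luminescence from CellTiter-Glo after 30 min in the dark at RT. Cells: DT40 Tdp1-/- with stable hTDP1, 400/well. Exposure: compounds alone, ≥48 hr, 37 °C.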
HT1080-NT tox: qHTS for induction of synthetic lethality in tumor cells producing 2HG: qHTS for the HT-1080-NT fibrosarcoma cell line; HT-1080-NT fibrosarcoma viability, CellTiter-Glo ATP luminescence, 48 h; Potency, µM (highest dose often 46.1 µM), most hits filed as cytotoxic; 1.6% of 360,000 active;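 also: NT is the 2HG producing partner of a matched IDH1 knockdown line; nearly all actives have a fitted effect of over 55% in size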
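HT-1080-NT fibrosarcoma cells (2HG-overproducing), 750 cells/well in RPMI with 5% FBS, dosed after 2 h and incubated 48 h at 37C. CellTiter-Glo luminescence normalized to DMSO and no-cell wells; concentration-response curves fitted and classed.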
Numbers stand for hits. Calls follow the shape of the dose curve; as a rule, active = well fitted curve in the direction sought with a large enough effect; inconclusive = small, poorly fitted or top-dose-only effect, or another doubt; inactive = no such curve, though single readings can be large; an effect the other way counts as inactive or inconclusive.

`COc1ccc(C)cc1NC(=O)C(=O)NCC(c1cccnc1)N1CCN(c2ccccc2F)CC1` (stereo not drawn) gave TGFb SMAD3 inh inconclusive, HepG2 viability inactive, TDP1 cell CPT inconclusive and DT40 TDP1 no CPT 18µM.
For CN(C)c1ccc(N=Cc2cccc3ccccc23)cc1 the results were TGFb SMAD3 inh inconclusive, HepG2 viability inactive, TDP1 cell CPT 4.47µM and DT40 TDP1 no CPT 3.98µM.
`O=[N+]([O-])c1ccc(S(=O)(=O)Nc2ccc(-c3ccccc3)cc2)cc1` gave TGFb SMAD3 inh inconclusive, HepG2 viability inactive, HT1080 IDH1KD tx inactive, TDP1 cell CPT inconclusive, DT40 TDP1 no CPT 13µM and HT1080-NT tox inactive.
O=C(Nc1ccc(N2CCN(C(=O)c3ccco3)CC2)cc1)c1ccc(F)cc1 was read as TGFb SMAD3 inh inactive, HepG2 viability inactive, HT1080 IDH1KD tx inactive, TDP1 cell CPT inconclusive, DT40 TDP1 no CPT 20.6µM and HT1080-NT tox inactive.
Screening COc1cccc(N2CCN(c3c4c(nc5ncnn35)CCC4)CC2)c1 returned TGFb SMAD3 inh inactive, HepG2 viability inactive, HT1080 IDH1KD tx inactive, TDP1 cell CPT inconclusive, DT40 TDP1 no CPT 16µM and HT1080-NT tox inactive.
For NS(=O)(=O)c1ccc(NC(=O)c2cnn3c2NC(=C2CC2)C=C3C(F)F)cc1 the results were TGFb SMAD3 inh inactive, HepG2 viability inactive, TDP1 cell CPT inactive and DT40 TDP1 no CPT inactive.
Screening O=C1NC[C@H](Cc2ccccc2)N(C[C@H]2CCCN2C[C@H](Cc2ccccc2)N2C[C@H](Cc3ccccc3)N(CC3CCCCC3)C(=O)C2=O)C1=O returned TGFb SMAD3 inh inconclusive, HepG2 viability 7.1µM, HT1080 IDH1KD tx inconclusive, TDP1 cell CPT 21µM, DT40 TDP1 no CPT inconclusive and HT1080-NT tox inconclusive.
`CC(O)CNc1nc2c(c(=O)n(C)c(=O)n2C)n1Cc1cccc(C(F)(F)F)c1` (stereo not drawn) gave TGFb SMAD3 inh inactive, HepG2 viability inactive, HT1080 IDH1KD tx inactive, TDP1 cell CPT inconclusive, DT40 TDP1 no CPT 25.9µM and HT1080-NT tox inactive.
For CC(=O)N(Cc1ccccc1)C(CC(=O)NCc1ccccc1)C(=O)O (stereo not drawn) the results were TGFb SMAD3 inh inactive, HepG2 viability inactive, HT1080 IDH1KD tx inconclusive, TDP1 cell CPT inactive, DT40 TDP1 no CPT inactive and HT1080-NT tox inactive.
`Cc1ccccc1-n1c(O)c(C=NC2CCS(=O)(=O)C2)c2ccccc2c1=O` (stereo not drawn) gave TGFb SMAD3 inh inactive, HepG2 viability inactive, HT1080 IDH1KD tx inactive, TDP1 cell CPT inactive, DT40 TDP1 no CPT inconclusive and HT1080-NT tox inactive.
Cc1ccn2cc(-c3ccc(NS(=O)(=O)c4ccccc4)cc3)nc2c1 was read as TGFb SMAD3 inh inactive, HepG2 viability inactive, HT1080 IDH1KD tx inactive, TDP1 cell CPT inconclusive, DT40 TDP1 no CPT 29µM and HT1080-NT tox inactive.
For CCN(CC)C(=O)c1cccc(-c2csc(C(C)(O)c3ccncc3)n2)c1 (stereo not drawn) the results were TGFb SMAD3 inh inactive, HepG2 viability inactive, HT1080 IDH1KD tx inconclusive, TDP1 cell CPT 18.4µM, DT40 TDP1 no CPT 20.6µM and HT1080-NT tox inconclusive.
For Cc1nn2c3ccccc3nc2c2ccccc12 the results were TGFb SMAD3 inh inconclusive, HepG2 viability 15.8µM, HT1080 IDH1KD tx inconclusive, TDP1 cell CPT inconclusive, DT40 TDP1 no CPT inconclusive and HT1080-NT tox inconclusive.
NS(=O)(=O)c1cc(C(=O)OCC(=O)N2CCc3ccccc3C2)ccc1Cl was read as TGFb SMAD3 inh inactive, HepG2 viability inactive, HT1080 IDH1KD tx inactive, TDP1 cell CPT inactive, DT40 TDP1 no CPT inactive and HT1080-NT tox inactive.
`Cc1c(CCOC(=O)C23CC4CC(CC(C)(C4)C2)C3)sc[n+]1Cc1ccccc1` gave TGFb SMAD3 inh inconclusive, HepG2 viability inactive, HT1080 IDH1KD tx 23µM, TDP1 cell CPT 4.1µM, DT40 TDP1 no CPT 2.9µM and HT1080-NT tox inconclusive.
For O=C(Nc1ccc2c(c1)OCO2)C1Cc2c(-c3ccccc3Oc3ccccc3)ccnc2O1 (stereo not drawn) the results were TGFb SMAD3 inh inactive, HepG2 viability inactive, HT1080 IDH1KD tx inconclusive, TDP1 cell CPT inconclusive, DT40 TDP1 no CPT inconclusive and HT1080-NT tox inconclusive.
Screening CCn1c(SCC(=O)Nc2nc(-c3ccccc3)cs2)nc2c1c(=O)n(C)c(=O)n2C returned TGFb SMAD3 inh inactive, HepG2 viability inactive, HT1080 IDH1KD tx inactive, TDP1 cell CPT inactive, DT40 TDP1 no CPT inactive and HT1080-NT tox inactive.
`CC1(C(=O)NS(=O)(=O)c2ccc(Cl)cc2)CCN1C(=O)C1(c2ccccc2)CCCC1` (stereo not drawn) gave TGFb SMAD3 inh inactive, HepG2 viability inactive, HT1080 IDH1KD tx inactive, TDP1 cell CPT inconclusive, DT40 TDP1 no CPT inconclusive and HT1080-NT tox inactive.
Screening O=C(N/N=C/c1cn(Cc2ccccc2)c2ccccc12)c1cccnc1 returned TGFb SMAD3 inh 2.82µM, HepG2 viability inactive, HT1080 IDH1KD tx inactive, TDP1 cell CPT inconclusive, DT40 TDP1 no CPT inconclusive and HT1080-NT tox inactive.
`Nc1c(C(=O)Nc2cccc(Cl)c2)sc2nc3c(cc12)CN(Cc1ccccc1)CC3` gave TGFb SMAD3 inh inactive, HepG2 viability inactive, TDP1 cell CPT 7.3µM and DT40 TDP1 no CPT 15µM.
For CCS(=O)(=O)c1ccc2oc(SCC(=O)Nc3ccc(OC)cc3OC)nc2c1 the results were TGFb SMAD3 inh inconclusive, HepG2 viability inactive, HT1080 IDH1KD tx inactive, TDP1 cell CPT inactive, DT40 TDP1 no CPT inactive and HT1080-NT tox inactive.
`C[C@@H](NC(=O)c1nc[nH]c1C(=O)NCCCCCNC(=O)OC(C)(C)C)c1ccccc1` gave TGFb SMAD3 inh inconclusive, HepG2 viability inactive, HT1080 IDH1KD tx inactive, TDP1 cell CPT 26µM, DT40 TDP1 no CPT inconclusive and HT1080-NT tox inactive.
For O=C1CCCc2cc3c(cc21)CC1(C3)Cc2cc3c(cc2C1)C(=O)CCC3 the results were TGFb SMAD3 inh inconclusive, HepG2 viability inactive, HT1080 IDH1KD tx inconclusive, TDP1 cell CPT 3.66µM, DT40 TDP1 no CPT 4.61µM and HT1080-NT tox inconclusive.
Screening CNS(=O)(=O)c1cn(CC(=O)N2CCN(c3ccc(C)cc3C)CC2)cc1S(=O)(=O)NC returned TGFb SMAD3 inh inactive, HepG2 viability inactive, TDP1 cell CPT inactive and DT40 TDP1 no CPT inactive.
